Data: PMC5540273 (PLoS ONE, 2017)

What was measured:
Settings in all cases: concentration: 1 μM, replicates: in singlicate; n = 1
MARK3 = tested on: MARK3
MARK4 = tested on: MARK4
MAST1 = tested on: MAST1
MEK1 = tested on: T1, MEK1
T1 construct: gene MAP2K1

MEK2 = tested on: T2, MEK2
T2 construct: gene MAP2K2

MEK3 = tested on: T3, MEK3
T3 construct: gene MAP2K3

MEK4 = tested on: T4, MEK4
T4 construct: gene MAP2K4

MEK5 = tested on: T5, MEK5
T5 construct: gene MAP2K5

MEK6 = tested on: T6, MEK6
T6 construct: gene MAP2K6

MELK = tested on: MELK
MERTK = tested on: MERTK
MET = tested on: MET
MINK = tested on: T7, MINK
T7 construct: gene MINK1

MKK7 = tested on: MKK7
MKNK1 = tested on: MKNK1
MKNK2 = tested on: MKNK2
MLCK = tested on: T8, MLCK
T8 construct: gene MYLK3

MLK1 = tested on: T9, MLK1
T9 construct: gene MAP3K9

MLK2 = tested on: MLK2
MLK3 = tested on: MLK3
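Note: KINOMEscan kinase panel screen.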

Row | Compound | %Inh (MARK3) [%] | %Inh (MARK4) [%] | %Inh (MAST1) [%] | %Inh (MEK1) [%] | %Inh (MEK2) [%] | %Inh (MEK3) [%] | %Inh (MEK4) [%] | %Inh (MEK5) [%] | %Inh (MEK6) [%] | %Inh (MELK) [%] | %Inh (MERTK) [%] | %Inh (MET) [%] | %Inh (MINK) [%] | %Inh (MKK7) [%] | %Inh (MKNK1) [%] | %Inh (MKNK2) [%] | %Inh (MLCK) [%] | %Inh (MLK1) [%] | %Inh (MLK2) [%] | %Inh (MLK3) [%]
1 | Cl.c1ccc(Cn2ncc3cc(Nc4ncnc5ccccc45)ccc32)cc1 [GW273749] | 0 | 0 | 0 | 0 | 7 | 0 | 0 | 99.7 | 6 | 0 | 9 | 0 | 0 | 0 | 6 | 30 | 0 | 0 | 0 | 0
2 | CS(=O)(=O)CCNCc1nc(-c2ccc3ncnc(Nc4ccc(OCc5cccc(F)c5)c(Cl)c4)c3c2)cs1.Cl [GW583340] | 0 | 0 | 0 | 0 | 0 | 0 | 3 | 57 | 0 | 0 | 0 | 0 | 0 | 0 | 0 | 0 | 0 | 0 | 0 | 0
3 | O=C(NCCCN1CCCC1=O)c1cnc(NCc2cc(Cl)ccc2Cl)nc1NC1CCNCC1 | 0 | 0 | 0 | 0 | 3 | 0 | 0 | 0 | 0 | 0 | 63 | 0 | 0 | 0 | 0 | 0 | 11 | 0 | 0 | 0
4 | Cl.c1ccc(Cn2ccc3cc(Nc4ncnc5ccccc45)ccc32)cc1 [GW275568] | 1 | 30 | 0 | 14 | 6 | 11 | 19 | 84 | 5 | 9 | 0 | 2 | 12 | 7 | 6 | 12 | 0 | 0 | 0 | 13
5 | COc1cc2c(Nc3cccc(NC(=O)c4ccccc4)c3)ncnc2cc1OCCCN1CCOCC1 [GSK223810] | 0 | 22 | 0 | 0 | 3 | 7 | 4 | 80 | 0 | 15 | 20 | 1 | 0 | 0 | 23 | 9 | 0 | 0 | 23 | 13
6 | COc1ccc(NC(=O)c2ccc(-c3cc(-c4nnc(C)o4)ccc3C)cc2)cc1 [GW595885] | 0 | 0 | 5 | 0 | 0 | 0 | 9 | 0 | 0 | 0 | 21 | 0 | 0 | 34 | 2 | 12 | 0 | 0 | 0 | 11
7 | COc1ccc(Nc2nccc(N3CCC(NC(=O)c4cccc(NC(C)=O)c4)C3)n2)cc1 (stereo not shown) [GSK1379732] | 3 | 0 | 42 | 0 | 0 | 0 | 18 | 19 | 0 | 0 | 24 | 0 | 17 | 0 | 0 | 12 | 31 | 0 | 0 | 12
8 | O=C(CCO)NCCn1ccc2ncnc(Nc3ccc(Oc4cccc(C(F)(F)F)c4)c(Cl)c3)c21 | 0 | 0 | 0 | 0 | 34 | 0 | 0 | 99.4 | 0 | 0 | 0 | 0 | 0 | 0 | 0 | 12 | 0 | 0 | 0 | 0
9 | CNc1nccc(-c2c(-c3ccc(F)cc3)ncn2CCCN2CCOCC2)n1 [SB-222516] | 0 | 35 | 20 | 0 | 12 | 15 | 23 | 46 | 0 | 24 | 19 | 3 | 15 | 0 | 3 | 0 | 1 | 33 | 10 | 0
10 | Nc1nc(-c2ccc3c(N)n[nH]c3c2)cc(N2CCCCC2)n1 [GSK2228768] | 0 | 0 | 0 | 0 | 0 | 2 | 0 | 8 | 0 | 0 | 0 | 0 | 0 | 0 | 0 | 23 | 0 | 0 | 0 | 0
11 | Nc1nc(-c2ccc3c(N)n[nH]c3c2)cc(N2CCC[C@@H](C(=O)Nc3ccccc3)C2)n1.O=C(O)C(F)(F)F.O=C(O)C(F)(F)F [GSK2288359] | 0 | 0 | 0 | 0 | 8 | 3 | 0 | 50 | 8 | 13 | 0 | 0 | 0 | 0 | 11 | 1 | 0 | 0 | 0 | 0
